Results filed as inconclusive are left out. Activity calls are given as the source filed them. The call rests on the fitted dose curve; in most records, active means well fitted inhibition curve with a large enough effect; inconclusive means small, poorly fitted or top-dose-only effect; inactive means flat fitted curve, though single readings scatter.
test: P-glycoprotein substrates identified in KB-8-5-11 adenocarcinoma cell line, qHTS therapeutic library screen (AID 1346987); conditions: KB-8-5-11 (P-gp overexpressing) viability, CellTiter-Glo, 72 h; series mostly up to 44.5 µM; activity change, negative = cytotoxicity: at the top concentration; further: nearly all actives have a fitted effect of over 65% in size
In short: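 Human cervical adenocarcinoma KB-8-5-11 cells, selected in colchicine to over-express P-gp and assayed without it, were exposed for 72 h to titrated compounds. An ATP-based luminescent viability signal gave AC50.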
On the % scale 0 is the no-effect control and ±100 the full control effect; potency means the concentration at half of the fitted maximal effect.

| Compound | activity change, negative = cytotoxicity | Potency |
| --- | --- | --- |
| NC(=O)[C@@H]1CCCN1C(=O)[C@H](Cc1cnc[nH]1)NC(=O)[C@@H]1CCC(=O)N1 | -19.7% (inactive) |  |
| CCCCCCCCCCCC(=O)OCC(O)CO (centres undefined) | 18.4% (inactive) |  |
| C[C@]12CC[C@@H]3c4ccc(O)cc4CC[C@H]3[C@@H]1CC[C@@H]2OP(=O)(O)O |  | 20.6 µM (active) |
| c1ccc2c(c1)OCC(CN1CCCCC1)O2 (centres undefined) | 15.3% (inactive) |  |
| CCC(Cc1c(I)cc(I)c(O)c1I)C(=O)O (centres undefined) | 6.03% (inactive) |  |
| OC[C@@H](O)C(O)[C@H](O)CO | 1.11% (inactive) |  |
| OC[C@H]1OC([S-])[C@H](O)[C@@H](O)[C@@H]1O.[Au+] (some centres undefined) | -6.07% (inactive) |  |
| C[C@@](Cc1ccc(O)c(O)c1)(NN)C(=O)O | -3.59% (inactive) |  |
| C=CC1=C(C(=O)O)N2C(=O)[C@@H](NC(=O)/C(=N\O)c3csc(N)n3)[C@H]2SC1 (stereo in doubt) |  | inactive |
| CC(O)[C@@H]1NC(=O)[C@H](Cc2ccccc2)NC(=O)[C@H](C(C)O)NC(=O)[C@H](CCCCN)NC(=O)[C@H](Cc2c[nH]c3ccccc23)NC(=O)[C@H](Cc2ccccc2)NC(=O)[C@H](Cc2ccccc2)NC(=O)[C@H](CC(N)=O)NC(=O)[C@H](CCCCN)NC(=O)[C@@H](NC(=O)CNC(=O)[C@H](C)N)CSSC[C@@H](C(=O)O)NC(=O)[C@H](CO)NC1=O (some centres undefined) | 3.42% (inactive) |  |
| O=C(O)[C@@H]1C[C@H](CP(=O)(O)O)CCN1 | 11.7% (inactive) |  |
| C[S+](C)CCC(N)C(=O)O (centres undefined) | -0.926% (inactive) |  |
| CC(=O)[C@@]1(O)CC[C@H]2[C@@H]3C=C(Cl)C4=CC(=O)[C@@H]5C[C@@H]5[C@]4(C)[C@H]3CC[C@@]21C | -14.6% (inactive) |  |
| C[C@H](N)C(=O)N[C@@H](C)P(=O)(O)O | -2.5% (inactive) |  |
